This is part of a sample that, as a whole, favours compounds with a hit. Of some 83,000 tested, about 20% had one in any assay.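 Negative percent growth values reflect cell death: -40 means 40% of the cells present at the start died, and -100 means all died.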 Values without a mark were called inactive. Activity calls are given as the source filed them. Rule for the calls: active = growth percent below 10; inactive = the rest.
Assays:
Experiment in all cases: NCI-60 one-dose screen, 48 h (100 = growth as untreated, 0 = no growth, -100 = all killed)
Conditions in all cases: 10 µM unless noted
[1] = tested on: SR leukemia
[2] = tested on: RPMI-8226 leukemia
[3] = tested on: OVCAR-8 ovarian
[4] = tested on: OVCAR-5 ovarian
[5] = tested on: OVCAR-4 ovarian
[6] = tested on: SK-OV-3 ovarian
[7] = tested on: IGROV1 ovarian
[8] = tested on: OVCAR-3 ovarian
[9] = tested on: NCI/ADR-RES ovarian
[10] = tested on: HS 578T breast

| SMILES | growth [1] | growth [2] | growth [3] | growth [4] | growth [5] | growth [6] | growth [7] | growth [8] | growth [9] | growth [10] |
| --- | --- | --- | --- | --- | --- | --- | --- | --- | --- | --- |
| C=C=COc1cccc(/C(N)=N/C(N)=N/c2nc3ccccc3s2)c1 | 6.37% (active) | 106% | 62.8% | 83.4% | 89.4% | 102% | 57.7% | 100% | 88.5% |  |
| CNC(=O)c1cc(-c2ccc(NC(=S)Nc3cc(C(F)(F)F)cc(C(F)(F)F)c3)cc2)nc2cccnc12 | 71.8% | 93.7% | 100% | 102% | 75.3% | 102% | 75.9% | 106% | 105% |  |
| O=C1/C(=C/C=C/c2ccco2)SC(=S)N1c1ccccc1 | 43.8% | 53.6% | 66.4% | 88% | 90.9% | 110% | 44.3% |  | 51.2% | 102% |
| O=C(c1ccc(O)cc1)[C@@H]1CN[C@@]2(C(=O)Nc3ccccc32)[C@H]1c1ccc(F)cc1 | 87.5% | 95.4% | 99.2% | 104% | 102% | 115% | 95.3% | 117% | 99.2% |  |
| CCNC(=O)N1CCc2cc(OC)c(OCCc3ccc(OC)c(N)c3)cc2C1c1ccc(C)cc1C (stereo not given) | 15.3% | 20.1% | 24.4% | 33.5% | 57.6% | 52.8% | 21.4% |  | 17.9% | 11.7% |
| CCCn1cnc2c(c1=N)C(c1ccc(OC)cc1)c1sc3c(C)cccc3c1O2 (stereo not given) | 27% | -3.63% (active) | 23.9% | 32.4% | 75.3% | 49% | 18.4% | 7.94% (active) | 7.35% (active) |  |
| NC(N)=Nc1ccc(Oc2cccc(Nc3ccc(Cl)c(C(F)(F)F)c3)c2)cc1 | -26.4% (active) | 33.7% | 68.6% | 58.8% | 55.6% | 82.6% | 17.2% | 35% | 91.6% | 52% |
| CNC(=O)c1c(NC(=O)c2cccc(C(F)(F)F)c2F)sc2c1CCC(=O)C2 | 20% | -0.669% (active) | 16.8% | 4.83% (active) | 8.78% (active) | 4.35% (active) | 10.5% | 12.5% | 7.77% (active) |  |
| CCOC(=O)c1c(NC(=O)c2ccccc2C(F)(F)F)sc2c1CCC(=O)C2 | 24.2% | -6.12% (active) | 37.9% | 21% | 16.7% | 99.7% | 29% | 12.4% | 10.7% |  |
| C=C1CC[C@@H]2[C@]3(C)COC(c4ccccc4)O[C@@H]3CC[C@@]2(C)[C@@H]1C/C=C1/C(=O)OC[C@H]1O (stereo not given in full) | 36.9% | 28.2% | 56.6% | 105% | 83.4% | 119% | 89.3% | 63.8% | 57% |  |
| CCCC(=O)NC(c1cccnc1)c1cc(C(C)(C)C)c2cccnc2c1O (stereo not given) | 11.5% | 24.5% | 17.3% | 40.8% | 31.1% | 7.42% (active) | 6.31% (active) | 12.4% | 21.2% |  |
| COc1ccc([C@@H]2c3[nH]c4ccccc4c3C[C@H]3C(=O)N(C4CCN(CC5CCCCC5)CC4)CC(=O)N23)c(OC)c1 | 25.9% | 53.6% | 82.2% | 94.1% | 70.5% | 86.2% | 60% | 74.9% | 76.7% |  |
| CC[C@]12C=CCN3CC[C@@]4(c5cc(NC(=O)COc6cc(O)c7c(=O)cc(-c8ccccc8)oc7c6)c(OC)cc5N(C)[C@H]4[C@@](O)(C(=O)OC)[C@@H]1OC(C)=O)[C@@H]32 | -30.7% (active) | -31.6% (active) | -17.7% (active) | -86% (active) | -66.9% (active) | -86.1% (active) | -77.7% (active) | -86.2% (active) | -49.9% (active) |  |
| C=C(C)[C@@H]1CC[C@]2(C(=O)NCCCCCN(CCC#N)CCC#N)CC[C@]3(C)[C@H](CC[C@@H]4[C@@]5(C)CCC(=O)C(C)(C)[C@@H]5CC[C@]43C)[C@@H]12 | 80.4% | 79.7% | 106% | 96.2% | 86% | 118% | 97.6% | 111% | 108% |  |
| Cn1ccnc1C(=O)/C=C/c1ccc(CNC(=O)c2ccc(Cl)cc2)cc1 | 4.17% (active) | -13.7% (active) | 24.6% | 11% | 37.9% | 43.1% | 12.2% | 17% | 10.4% |  |
| O=C(CSc1nc2ccccc2c(=O)n1-c1ccccc1)Nc1cccc(C(=O)/C=C/c2ccccc2)c1 | 77.5% | 6.02% (active) | 84% | 96.6% | 94% | 103% | 95.4% |  | 96.8% | 92.5% |
| COc1c(N2CC3CCCNC3C2)c(F)cc2c(=O)c(C(=O)N/N=C/c3ccc(Br)cc3)cn(C3CC3)c12 (stereo not given) | -28.1% (active) | 65.8% | 90.3% | 92.8% | 90.1% | 99.6% | 75.2% | 81.7% | 90.1% |  |
| CCNC(=O)N1CCc2cc(OC)c(OCCc3ccc(OC)c(N)c3)cc2C1c1cc(C)c(C)cc1C (stereo not given) | 15.1% | 32.4% | 39% | 51.7% | 62.6% | 61.4% | 31.9% |  | 20.8% | 36.1% |
| CNCc1cccc2c1OCCCCCCC(C)(O)CC(C)(C)S(=O)(=O)c1ccc(cc1)-c1cnc(N)c(n1)C(=O)N2 (stereo not given) | -36.6% (active) | -41.9% (active) | 55.3% | 55.9% | 30.3% | 38.1% | 3.36% (active) |  | 43.2% | 24.1% |
| Cn1ccnc1C(=O)/C=C/c1ccc(CNC(=O)c2ccc(F)cc2)cc1 | 8.69% (active) | 13% | 47.1% | 17.4% | 42% | 77.8% | 23.1% | 15.1% | 18.9% | 40.4% |
| CCO/C=N/C1=C(C#N)C(c2ccc(OC)cc2)c2sc3c(C)cccc3c2O1 (stereo not given) | 17.9% | 0.107% (active) | 29.3% | 34.4% | 85.3% | 50.3% | 27.1% | 7.72% (active) | 10.9% | 16.6% |
| CN1CCN(Cc2ccc(NC(=O)c3cncc(C#Cc4cnc5ccc(OCC6(C)COC6)nn45)c3)cc2C(F)(F)F)CC1 | -13.9% (active) | -17.7% (active) | -15.3% (active) | -73.2% (active) | -54.7% (active) | -90.8% (active) | -63.8% (active) | -74.5% (active) | -58.1% (active) |  |
| COC(=O)C1(C)CCC[C@]2(C)[C@H]3C[C@H]4C(C(C)C)=C[C@]3(CC[C@@H]12)[C@H]1[C@@H]4[C@@H](OC(=O)c2ccco2)CC[C@@H]1OC(=O)c1ccco1 (stereo not given in full) | 93.4% | 99.5% | 100% | 107% | 103% | 115% | 99.4% | 123% | 107% |  |
| CC/C(=C/c1c(O)cccc1OC)c1ccc2c(OC)cccc2[o+]1 | 90.4% | 109% | 101% | 106% | 99.7% | 97.8% | 102% |  | 99.7% | 107% |
| COc1ccc(/C=N/NC2=NC3C(S2)N(C)C(=O)N3C)cc1 (stereo not given) | 6.64% (active) | 10.5% | 35.6% | 50.4% | 75.6% | 28% | 40.9% | -17.1% (active) | 30.7% |  |
| NS(=O)(=O)c1ccc(Nc2nc(SCC(=O)c3ccc(Cl)cc3)nc3c2CCCC3)cc1 | 26.9% | 42.8% | 52.3% | 88.3% | 47.7% | 101% | 84.8% |  | 74.6% | 44.6% |
| O=C1CCCC2=C1C(c1c[nH]c3ccc(Br)cc13)Cc1cc(Br)ccc1N2 (stereo not given) | 33.3% | 25.1% | 55.3% | 66.2% | 101% | 44.7% | 24.1% | 27.2% | 21.4% |  |
| Cc1[nH]c(C(=O)Nc2ccccc2OCc2cccc(C(=O)N3CCC[C@@H](N)C3)c2)c(Cl)c1Cl | -46.2% (active) | -38.5% (active) | -45.2% (active) | -87.3% (active) | -77.4% (active) | -59.3% (active) | -73.5% (active) |  | -68.8% (active) | -50.9% (active) |

Source: PubChem BioAssay (NCI)
